Reference: PubChem BioAssay (NCATS)
Inconclusive results are not listed. Calls of active or inactive are those of the source. Calls come from the whole dose curve; as a rule, active = well fitted curve in the direction sought with a large enough effect; inconclusive = small, poorly fitted or top-dose-only effect, or another doubt; inactive = no such curve, though single readings can be large; an effect the other way counts as inactive or inconclusive.

Key:
[1] = qHTS of pediatric cancer cell lines to identify multiple opportunities for drug repurposing: Primary screen for NB1643 cells (AID 1347099); note: nearly all actives have a fitted effect of over 50% in size; note: potency is the fitted concentration of half-maximal effect
In short: (§1)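 Plated cells (500-1,000 per well, growth media) were allowed to settle for 5 hours, treated with compound dilutions for 48 hours, then lysed with CellTiter-Glo for 15 min at room temperature before luminescence reading.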

[2] = qHTS of pediatric cancer cell lines to identify multiple opportunities for drug repurposing: Primary screen for LAN-5 cells (AID 1347100); note: potency is the fitted concentration of half-maximal effect
In short: (§2)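 Cells (500-1,000/well) rested 5 h, then received compounds for 48 h; metabolically active cells were measured by CellTiter-Glo luminescence. Final concentrations spanned up to 46 µM (MIPE, 11-point) or 0.59 nM-46 µM (NPC, 8-point) in primary screens, 11-point in follow-ups.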

[3] = qHTS of pediatric cancer cell lines to identify multiple opportunities for drug repurposing: Primary screen for BT-12 cells (AID 1347101); note: nearly all actives have a fitted effect of over 25% in size; note: potency is the fitted concentration of half-maximal effect
In short: as §2

[4] = qHTS of pediatric cancer cell lines to identify multiple opportunities for drug repurposing: Primary screen for OHS-50 cells (AID 1347103); note: nearly all actives have a fitted effect of over 40% in size; note: potency is the fitted concentration of half-maximal effect
In short: as §2

[5] = qHTS of pediatric cancer cell lines to identify multiple opportunities for drug repurposing: Primary screen for control Hh wild type fibroblast cells (AID 1347106);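 note: series mostly up to about 46 µM; a drop in luminescence marks cytotoxicity and a rise apparent proliferation; nearly all actives have a fitted effect of over 55% in size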
In short: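 Viability after 48 h compound treatment at 37C, 500-1,000 cells/well, read as ATP luminescence with CellTiter-Glo. Primary screens used 11-point (MIPE, 0.78 nM-46 µM) or 8-point (NPC, 0.59 nM-46 µM) final concentrations; follow-up screens used 11-point dilutions.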

[6] = qHTS of pediatric cancer cell lines to identify multiple opportunities for drug repurposing: Primary screen for Rh18 cells (AID 1347102); note: nearly all actives have a fitted effect of over 65% in size; note: potency is the fitted concentration of half-maximal effect
In short: as §2

[7] = qHTS of pediatric cancer cell lines to identify multiple opportunities for drug repurposing: Primary screen for RD cells (AID 1347104); note: nearly all actives have a fitted effect of over 55% in size; note: potency is the fitted concentration of half-maximal effect
In short: as §1

[8] = qHTS of pediatric cancer cell lines to identify multiple opportunities for drug repurposing: Primary screen for MG 63 (6-TG R) cells (AID 1347105); note: nearly all actives have a fitted effect of over 50% in size; note: potency is the fitted concentration of half-maximal effect
In short: as §1

[9] = qHTS of pediatric cancer cell lines to identify multiple opportunities for drug repurposing: Primary screen for Rh41 cells (AID 1347108); note: nearly all actives have a fitted effect of over 70% in size; note: potency is the fitted concentration of half-maximal effect
In short: as §1

[10] = qHTS of pediatric cancer cell lines to identify multiple opportunities for drug repurposing: Primary screen for Rh30 cells (AID 1347107); note: series mostly up to about 46 µM; nearly all actives have a fitted effect of over 75% in size
In short: as §2

Measured: Potency

Oc1cc(O)cc(C=Cc2ccc(O)c(O)c2)c1
inactive: [5]
active: [1] 20.9 µM | [2] 13.2 µM | [3] 24.3 µM | [4] 19.3 µM

COc1cc(Cl)cn2c(-c3cccc(NC4CNC4)n3)cnc12
inactive: [6] | [7] | [5]
active: [1] 10.5 µM | [2] 16.6 µM | [4] 12.2 µM

OCCn1cc(-c2ccc3c(c2)CCC3=NO)c(-c2ccncc2)n1
inactive: [2] | [6] | [4] | [8] | [9]
active: [1] 11.8 µM

COc1cc2ncnc(Nc3cc(Br)c(O)c(Br)c3)c2cc1OC
inactive: [6] | [5] | [10]
active: [1] 1.32 µM | [2] 16.6 µM | [4] 27.3 µM | [7] 0.935 µM

CN1[C@H]2CC[C@H]1CC(OC(=O)c1c[nH]c3ccccc13)C2 (some centres not stated)
inactive: [2] | [3] | [7] | [5] | [10]
active: [1] 23.5 µM

CC(C)(C)c1nc(-c2cccc(NS(=O)(=O)c3c(F)cccc3F)c2F)c(-c2ccnc(N)n2)s1
inactive: [2] | [3] | [4] | [8]
active: [1] 18.7 µM

Nc1[nH]nc2nnc(-c3c(-c4ccccc4)nn4ccccc34)cc12
active: [1] 1.87 µM | [2] 6.62 µM | [3] 6.85 µM | [4] 1.93 µM | [7] 11.8 µM | [9] 5.9 µM

COc1cc(Nc2nc3ccccc3nc2NS(=O)(=O)c2ccc(NC(=O)c3ccc(C)c(OC)c3)cc2)cc(OC)c1
inactive: [1] | [2] | [6]

CC(C)(C)c1[nH]cnc1C=c1[nH]c(=O)c(=Cc2ccccc2)[nH]c1=O
active: [1] 48.1 µM | [2] 0.001 µM | [3] 0.0111 µM | [4] 35.2 µM | [7] 34 µM
inactive: [5]

O=C1C(c2c(O)[nH]c3ccccc23)=Nc2ccccc21
inactive: [1] | [2] | [6] | [4] | [9]

C[C@@H]1CC=CC=CC=CC=C[C@@H](O[C@@H]2O[C@H](C)[C@@H](O)[C@H](N)[C@H]2O)C[C@@H]2O[C@](O)(C[C@@H](O)C[C@@H]3O[C@@H]3C=CC(=O)O1)C[C@H](O)[C@@H]2C(=O)O
active: [3] 15.3 µM | [4] 9.68 µM
inactive: [1] | [2] | [5]

NC(=O)c1ncn([C@@H]2O[C@H](CO)[C@@H](O)[C@@H]2O)n1
not listed: [3]
inactive: all other assays above

Cn1c(=O)c(-c2c(Cl)cccc2Cl)cc2cnc(Nc3cccc(C(=O)O)c3)nc21
not listed: [4] | [6] | [8]
inactive: all other assays above

Cc1ccc(S(=O)(=O)OCC(=O)Nc2ccc(C(=O)O)c(O)c2)cc1
inactive: [3] | [8] | [5]
active: [1] 18.7 µM | [2] 2.35 µM

CN1CCc2c(n(Cc3ccc(C(=O)NO)cc3)c3ccccc23)C1
inactive: [5] | [10]
active: [1] 11.8 µM | [2] 16.6 µM | [6] 18.7 µM | [4] 21.7 µM | [7] 18.7 µM | [9] 11.8 µM

CCC[C@H](N[C@@H](C)C(=O)N1[C@@H]2CCCC[C@H]2C[C@H]1C(=O)O)C(=O)OCC
inactive: [1] | [2] | [8] | [5] | [10] | [9]

CC(=O)N1CCN(c2ccc(OCc3nn(C)c(C)c3-c3cccc4c(CCCOc5cc(C)c(Cl)c(C)c5)c(C(=O)O)n(Cc5cccnc5)c34)cc2)CC1
active: [1] 18.7 µM | [2] 20.9 µM | [7] 18.7 µM | [8] 29.6 µM | [9] 18.7 µM
inactive: [5]

CCC(=O)OCC(=O)[C@@]1(OC(=O)CC)[C@@H](C)C[C@@H]2[C@H]3CCC4=CC(=O)C=C[C@]4(C)[C@@]3(F)[C@@H](O)C[C@@]21C
inactive: [6] | [5] | [10]
active: [1] 2.35 µM | [3] 6.11 µM | [4] 10.9 µM | [7] 6.62 µM | [9] 0.148 µM

CC(C)C[C@@H](C(=O)N[C@H](C(=O)OC1CCCC1)c1ccccc1)[C@H](O)C(=O)NO
active: [1] 18.7 µM | [2] 16.6 µM | [4] 21.7 µM
inactive: [5]

CON(C)C(=O)N1N=C(c2cc(F)ccc2F)S[C@]1(CCCN)c1ccccc1
active: [3] 15.3 µM | [4] 0.001 µM
inactive: [1] | [5] | [10]

CCOc1ccccc1N=Nc1c(C)[nH]n(-c2nc(-c3ccccc3)cs2)c1=O
inactive: [3] | [6] | [5]
active: [1] 1.18 µM

COc1ccc(Cn2ccc3ccc(C(=O)NO)cc32)cc1
active: [1] 14.8 µM | [2] 20.9 µM
inactive: [8] | [5] | [9]

CN(C)CCN(Cc1ccc(Cl)cc1)c1ccccn1
inactive: [3] | [8] | [5] | [10]
active: [1] 14.8 µM

Cc1c(-c2cccc3c(CCCOc4cccc5ccccc45)c(C(=O)O)n(Cc4cccnc4)c23)c(COc2ccc(N3CCN([S+](=O)([O-])N(C)C)CC3)cc2)nn1C
active: [1] 23.5 µM | [2] 20.9 µM | [7] 33.2 µM
inactive: [5]

NC1(C(=O)N[C@@H](CCO)c2ccc(Cl)cc2)CCN(c2ncnc3[nH]ccc23)CC1
inactive: [5]
active: [1] 1.87 µM | [2] 18.7 µM | [6] 2.35 µM | [8] 7.43 µM | [9] 0.743 µM
